# CYP2C19 inhib: blockers of cytochrome P450 2C19 activity – biochemical, luminescence, ADME assay, primary screen; P33261; inhibition, % at 5 µM; 96,000 compounds, 21% hits; CYP2C19 Supersomes, luciferin-H EGE luminescence, 30 min; AID 778, 2007;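 active = CYP2C19 inhibition above a set limit at 5 µM in the primary screen, cut at about 50% in these data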;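 also: plate controls were negative control wells for no effect and 2.5 mM tranylcypromine positive control for full effect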
# Mac1 fbg enh: enhancers of CD11b/CD18 adhesion to fibrinogen, primary screen, K562 cells, luminescence; Integrin beta-2 (Homo sapiens) + Integrin alpha-M (Homo sapiens), P05107+P11215; ATPlite luminescence; activation, % at 10 µM; 93,000 compounds, 0.07% hits;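 active = 10 µM primary screen giving 50% or more activity, confirmed by 40% or more on retest at that dose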
# Target sequence (P05107 whole entry, looked up, other chains not shown): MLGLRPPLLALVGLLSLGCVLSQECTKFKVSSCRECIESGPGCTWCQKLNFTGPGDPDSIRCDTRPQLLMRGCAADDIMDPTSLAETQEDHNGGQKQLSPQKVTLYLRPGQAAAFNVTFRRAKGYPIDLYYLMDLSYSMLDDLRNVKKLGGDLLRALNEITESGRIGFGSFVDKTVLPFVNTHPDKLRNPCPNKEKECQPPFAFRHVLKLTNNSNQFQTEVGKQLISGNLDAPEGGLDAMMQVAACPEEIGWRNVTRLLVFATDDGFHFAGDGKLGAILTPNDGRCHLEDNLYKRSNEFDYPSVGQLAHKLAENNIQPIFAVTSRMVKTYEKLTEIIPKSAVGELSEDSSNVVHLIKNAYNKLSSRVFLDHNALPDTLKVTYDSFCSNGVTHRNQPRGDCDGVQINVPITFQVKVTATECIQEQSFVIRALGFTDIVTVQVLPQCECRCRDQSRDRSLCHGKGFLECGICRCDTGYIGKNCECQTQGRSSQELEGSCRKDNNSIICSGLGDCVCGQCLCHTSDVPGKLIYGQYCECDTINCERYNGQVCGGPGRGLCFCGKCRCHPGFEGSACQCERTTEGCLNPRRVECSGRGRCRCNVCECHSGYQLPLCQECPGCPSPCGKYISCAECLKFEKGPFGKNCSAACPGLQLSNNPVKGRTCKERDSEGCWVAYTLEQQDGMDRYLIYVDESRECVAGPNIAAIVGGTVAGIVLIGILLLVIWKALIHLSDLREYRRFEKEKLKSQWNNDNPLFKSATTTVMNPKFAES
# CYP2C9 inhib: blockers of cytochrome P450 2C9 activity – biochemical, luminescence, ADME assay, primary screen. P11712. CYP2C9 Supersomes, luciferin-H conversion. inhibition, % at 5 µM. 96,000 compounds, 20% hits. AID 777, 2007;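 active = blocking of liver enzyme CYP2C9 beyond about 50% at 5 µM, limit read from the data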
# Mac1 fbg inh: inhibitors of CD11b/CD18 adhesion to fibrinogen, primary screen, K562 cells, luminescence | Integrin beta-2 (Homo sapiens) + Integrin alpha-M (Homo sapiens), P05107+P11215 | ATPlite luminescence; Mn2+ added to activate the integrin | inhibition, % at 10 µM | 93,000 compounds, 0.54% hits | AID 1497, 2009;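 active = primary inhibition of 50% or more at 10 µM, then 40% or more on retest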
# CYP2C19 activ: human CYP2C19 activators, primary screen, biochemical, luminescence; Cytochrome P450 2C19 (Homo sapiens), P33261; recombinant CYP2C19, luciferin-H EGE luminescence; hits give high values; 0 = fully inhibited enzyme, 1 = untreated enzyme; activation factor at 5 µM; 96,000 tested, under 10 active;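 active = activation factor of at least 2 at 5 µM in the primary screen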;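 also: 0 = wells with 2.5 mM tranylcypromine and 1 = vehicle-only wells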
# CYP2C9 activ: human CYP2C9 activators, primary screen, biochemical, luminescence | recombinant CYP2C9, luciferin-H conversion; hits give high values; factor 1 = untreated enzyme, 0 = blocked | activation factor at 5 µM | Cytochrome P450 2C9 (Homo sapiens), P11712 | 96,000 compounds, 1.4% hits;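 active = activation factor of 2 or more for CYP2C9 at a 5 µM dose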;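 also: 0 = sulfaphenazole-blocked wells and 1 = vehicle-only wells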
# * = called active by the depositor; . = no result given. Shown are actives, neighbours in structure and some others; about 28% of the full set was active somewhere.
SMILES,CYP2C19 inhib,Mac1 fbg enh,CYP2C9 inhib,Mac1 fbg inh,CYP2C19 activ,CYP2C9 activ
CCC1(c2ccccc2)NC(=O)N(Cc2ccc(C(=O)OC)cc2)C1=O (centres undefined),.,0,.,19,.,.
CCC(c1nnc(SCC(=O)NC23CC4CC(CC(C4)C2)C3)o1)N(C)C (centres undefined),8,-2,4,0,0.9,1
COc1ccccc1-c1cc(C(=O)Nc2cccnc2)no1,27,0,-109,15,0.7,2.1*
COc1cc2c(cc1O)CCN(C(=O)c1ccco1)C2C (centres undefined),65*,-2,47,-37,0.3,0.5
CC(=O)N(c1ccccc1)C1SC(=O)N(c2ccccc2)C1=O (centres undefined),41,0,9,2,0.6,0.9
O=C(Cc1sc(Nc2ccccc2)nc1-c1ccccc1)NCc1ccccc1,.,-2,.,11,.,.
CCn1c(COc2ccc3c(c2)CCCC3)nnc1SCC(=O)Nc1ccc(C(=O)OC)cc1,.,52,.,-15,.,.
COc1ccc(NC(=O)CSc2nc3ccccc3c(=O)n2-c2ccc3c(c2)OCO3)c(OC)c1,7,-3,12,-1,0.9,0.9
Cc1nnc(C)n1/N=C/C=C/c1ccccc1,7,2,3,3,0.9,1
O=C(CCN1C(=O)c2ccccc2S1(=O)=O)NCc1ccco1,19,4,12,9,0.8,0.9
CC1CCN(CC(O)COc2cccc(F)c2)CC1 (centres undefined),40,-4,-6,87*,0.6,1.1
Cc1cc(NC(=O)CSc2nnc3c4c(C)c(C)sc4ncn23)no1,36,2,56*,-12,0.6,0.4
COc1ccccc1CNC(=O)c1ccc(CS(=O)(=O)c2ccccc2OC)o1,22,-3,52*,2,0.8,0.5
COc1ccc(CC(C)N2CCN(Cc3ccccc3)CC2)c(OC)c1 (centres undefined),-6,-6,-15,5,1.1,1.1
COc1ccc(-n2c(C)c(C(C)=O)c(C(C)=O)c2C)cc1,27,-2,0,13,0.7,1
CCOC(=O)C1=C(CC)Nc2ccccc2N=C1NC(=O)c1ccc(S(=O)(=O)N(C)C)cc1,92*,1,93*,-1,0.1,0.1
CC(=O)Cc1nsc(Nc2ccccc2)n1,77*,0,18,-35,0.2,0.8
CSc1nnc2c3ccccc3n(Cc3ccccc3)c2n1,10,6,20,-10,0.9,0.8
CC(=O)c1c(C)nc2ccc(Cl)cn12,-6,-3,8,0,1.1,0.9
O=C(CSc1nnc(-c2ccccc2Br)o1)N1CCc2ccccc2C1,32,-1,-12,1,0.7,1.1
C#CCn1c(S(=O)(=O)Cc2ccc(F)cc2)nc(-c2ccccc2)c1-c1ccccc1,98*,-3,92*,-9,0,0.1
O=C(/C=C/c1ccc2c(c1)OCO2)NCCSCc1ccc(Cl)cc1Cl,21,-1,73*,20,0.8,0.3
CCN1C(=O)C(Cc2nc3ccccc3c(=O)n2C)c2ccccc21 (centres undefined),57*,-2,60*,-11,0.4,0.4
CC(=O)c1cc(C#N)c(SCc2ccncc2)nc1C,97*,0,93*,2,0,0.1
CCOC(=O)c1nnn(-c2nonc2N)c1CN(CC)c1ccccc1,99*,-1,89*,-7,0,0.1
SMILES,CYP2C19 inhib,Mac1 fbg enh,CYP2C9 inhib,Mac1 fbg inh,CYP2C19 activ,CYP2C9 activ
C=CCOC(=O)C(C#N)c1nc2ccccc2nc1N1CCCC1 (centres undefined),29,3,34,9,0.7,0.7
Cc1cc(C)c(S(=O)(=O)N2CCC(C(=O)NCc3ccco3)CC2)c(C)c1,21,-2,-179,4,0.8,2.8*
CNC(=O)c1cc(C)c(-c2ccccc2)s1,41,3,3,-4,0.6,1
Cc1ccc(-n2nnc3c(=O)n(CC(=O)NCc4ccco4)cnc32)cc1,17,0,-113,6,0.8,2.1*
COc1ccc(-n2nc(C(=O)NCC(=O)NCC3CCCO3)c3ccccc3c2=O)cc1 (centres undefined),26,0,63*,-26,0.7,0.4
COc1cc(NC(=S)NCc2ccc(S(N)(=O)=O)cc2)c(OC)cc1Cl,.,-1,.,-8,.,.

# Source: PubChem
